Compound activity (PubChem BioAssay)
Rab9 prom act: Rab9 promoter activation; Huh7 Rab9 promoter-luciferase reporter, luminescence, 24 h; Potency, µM (series often up to 9.22 µM), for the others: at the top dose activation, negative = inhibition, hits mostly activators; 320,000 compounds, 2.8% hits; note: % of control where 0% means no effect; nearly all actives have a fitted effect of over 60% in size
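Stable Rab9-luc Huh7, 1500 cells/well, 2 h settle; cmpd in DMSO, 24 h, 37 °C/5% CO2; luciferase reagent 10 min RT; luminescence.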
NPC1 promoter act: NPC1 promoter activation; 320,000 compounds, 2.4% hits; Huh7 NPC1 promoter luciferase reporter, 24 h; Potency, µM (highest dose often 9.22 µM), for the others: at the highest dose activation, most hits filed as activators; note: % of control where 0% means no effect; nearly all actives have a fitted effect of over 60% in size
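NPC1 promoter–luciferase Huh7 cells; 24 h compound; luminescence.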
ELG1 genotoxic: inducers of genotoxicity in HEK293T ELG1-luciferase cells; HEK293T ELG1-luciferase reporter, luminescence, 16 h; Potency, µM (series often up to 46 µM), inactives show at the highest dose activity change, positive = activation, actives largely listed as activators; 330,000 compounds, 1.3% hits; AID 504466; note: % of control where 0% means no effect; nearly all actives have a fitted effect of over 60% in size
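Genotoxic stress is detected as increased luminescence from luciferase-tagged ELG1 in HEK293T cells, measured with ONE-Glo after a 16 hr treatment at 37 °C.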
ELG1 DNA repair: inhibitors of ELG1-dependent DNA repair in HEK293T cells; HEK293T ELG1-luciferase reporter, luminescence, 16 h; DNA damage induced by 5-fluorouridine; Potency, µM (highest dose often 46.1 µM), for the others: at the top dose activity change, negative = inhibition, usual class: inhibitors; 330,000 compounds, 2.3% hits; AID 504467; note: % is set by controls: 0 for no effect and ±100 for the full control effect; nearly all actives have a fitted effect of over 55% in size
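Step one: seed 2,000 cells per well. Step two: pin-transfer compound or DMSO alongside 5-fluorouridine. Step three: incubate 16 hr, 37 °C, 5% CO2. Step four: add ONE-Glo, wait 30 min, read luminescence.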
FLuc counter: inhibits or activates purified firefly luciferase, miR-21 counter-screen. 360,000 compounds, 6.9% hits. P08659. Potency, µM (highest dose often 57.5 µM), for the others: at the highest dose activity change, negative = inhibition, most hits filed as inhibitors. purified FLuc, Km substrates, luminescence inhibition;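 note: plate controls were vehicle for no effect and reference inhibitor for full effect; nearly all actives have a fitted effect of over 55% in size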
Target sequence (P08659 whole entry, looked up): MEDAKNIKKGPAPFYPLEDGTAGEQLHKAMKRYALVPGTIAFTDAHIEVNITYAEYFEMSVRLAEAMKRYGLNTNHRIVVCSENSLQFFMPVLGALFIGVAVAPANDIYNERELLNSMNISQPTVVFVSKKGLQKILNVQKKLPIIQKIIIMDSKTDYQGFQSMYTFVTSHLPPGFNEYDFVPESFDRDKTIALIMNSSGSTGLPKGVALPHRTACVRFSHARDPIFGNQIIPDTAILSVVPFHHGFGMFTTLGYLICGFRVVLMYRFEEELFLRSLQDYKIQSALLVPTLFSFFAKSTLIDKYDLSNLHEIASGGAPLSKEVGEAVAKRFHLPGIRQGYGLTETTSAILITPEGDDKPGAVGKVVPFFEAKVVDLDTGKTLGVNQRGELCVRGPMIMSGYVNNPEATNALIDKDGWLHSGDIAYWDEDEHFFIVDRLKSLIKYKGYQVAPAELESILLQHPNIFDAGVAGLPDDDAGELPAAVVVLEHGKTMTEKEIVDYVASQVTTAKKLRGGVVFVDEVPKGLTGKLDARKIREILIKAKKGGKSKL
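Purified P. pyralis luciferase, 10 nM final, with Km-level 10 uM D-luciferin and 10 uM ATP in 50 mM Tris acetate pH 7.5, 10 mM Mg acetate, 0.01% Tween-20, 0.05% BSA; 6-point qHTS titration about 60 µM downward; luminescence read.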
SMN2 splice enh: enhancers of SMN2 splice variant expression. AID 1458. HEK293 SMN2-luciferase splicing reporter, luminescence, 30-36 h. 210,000 compounds, 2.8% hits. Potency, µM (doses to about 46.1 µM), inactives show at the highest dose activity change, positive = activation, hits mostly activators; note: % of control where 0% means no effect; nearly all actives have a fitted effect of over 55% in size
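HEK293 cells carry an SMN2 […]–luciferase reporter in which exon 7 inclusion puts luciferase in frame. Cells were plated 10-12 h before compound addition, then incubated 30-36 h at 37C. ONE-Glo luminescence was read; sodium butyrate at 4.5 mM final served as control.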
* hit, by the source's call; [ ] = another dose, or the depositor's remark. Most compounds without a hit are left out; they make up all but 9.2% or so of the library. Calls come from the whole dose curve; as a rule, active = well fitted curve in the direction sought with a large enough effect; inconclusive = small, poorly fitted or top-dose-only effect, or another doubt; inactive = no such curve, though single readings can be large; an effect the other way counts as inactive or inconclusive. Potency is the fitted concentration of half-maximal effect.

Screening COc1cccc(CN(C)C(=O)c2ccc(COc3ccc(Cl)cc3)cc2)c1OC returned Rab9 prom act 29%, NPC1 promoter act inconclusive, ELG1 genotoxic inconclusive, ELG1 DNA repair inconclusive and FLuc counter 13µM*.
For CCOc1ccc(-c2nc3c(C#N)c[nH]n3c2NC2CCCC2)cc1 the results were FLuc counter 0%.
`Cc1ccccc1C(=O)N1CCN(c2ccc(NC(=S)NC(=O)c3ccco3)cc2)CC1` gave Rab9 prom act -16%, NPC1 promoter act -6%, ELG1 genotoxic -16%, ELG1 DNA repair inconclusive and FLuc counter -1%.
Cc1ccc(-n2cnc3sc(C)c(C)c3c2=O)cc1 was read as Rab9 prom act 2.5µM*, NPC1 promoter act inconclusive, ELG1 genotoxic inconclusive, ELG1 DNA repair inconclusive, FLuc counter inconclusive and SMN2 splice enh 13µM*.
C=C(C)C(=O)Nc1cccnc1Oc1ccc(F)cc1F was read as Rab9 prom act -6%, NPC1 promoter act 4%, ELG1 genotoxic 1%, ELG1 DNA repair 1% and FLuc counter 2%.
Screening CCOc1ccc(C(=O)Nc2ccccc2N2CCOCC2)cc1 returned Rab9 prom act -2%, NPC1 promoter act -1%, ELG1 genotoxic 7%, ELG1 DNA repair 18%, FLuc counter inconclusive and SMN2 splice enh -10%.
Cc1cccc(-n2ncc3c(N4CC(C)CC(C)C4)ncnc32)c1 (stereo not given) was read as Rab9 prom act 1.6µM*, NPC1 promoter act 2.2µM*, ELG1 genotoxic 2.6µM*, ELG1 DNA repair inconclusive, FLuc counter 5.4µM* and SMN2 splice enh inconclusive.
`CCc1ccc(C(=O)N/N=C/c2ccncc2)s1` gave Rab9 prom act inconclusive, NPC1 promoter act 18%, ELG1 genotoxic inconclusive, ELG1 DNA repair inconclusive and FLuc counter 12µM*.
`CC(=O)N(/N=C1\Sc2ccccc2C1=O)c1ccccc1C` gave Rab9 prom act 3.2µM*, NPC1 promoter act inconclusive, ELG1 genotoxic inconclusive, ELG1 DNA repair inconclusive, FLuc counter 11µM* and SMN2 splice enh inconclusive.
`Cc1cc(C(=O)OCC(=O)Nc2c(Cl)cccc2Cl)c(C)o1` gave ELG1 genotoxic 4% and ELG1 DNA repair -27%.
CCc1ccc(S(=O)(=O)c2nnn3c2nc(NC2CCCCCC2)c2sccc23)cc1 was read as FLuc counter -1%.
For CCOC(=O)c1cc(-c2ccccc2)sc1NC(=O)C(C)N1C(=O)NC(C)(c2ccc(Cl)cc2)C1=O (stereo not given) the results were Rab9 prom act 3%, NPC1 promoter act -1%, ELG1 genotoxic -6%, ELG1 DNA repair 26µM*, FLuc counter 4% and SMN2 splice enh 10%.
Screening COc1cc2c(cc1NC(=O)CSc1ccccn1)oc1ccccc12 returned Rab9 prom act inconclusive, NPC1 promoter act inconclusive, ELG1 genotoxic 15%, ELG1 DNA repair 10%, FLuc counter inconclusive and SMN2 splice enh 4%.
OC1(c2ccc(F)cc2)CSC(=Nc2cccnc2)N1Cc1ccco1 (stereo not given) was read as Rab9 prom act -2%, NPC1 promoter act -2%, ELG1 genotoxic -6%, ELG1 DNA repair 23µM*, FLuc counter -2% and SMN2 splice enh -8%.
COc1ccc(C(=O)NN)cc1 was read as Rab9 prom act -1%, NPC1 promoter act -3%, ELG1 genotoxic 1%, ELG1 DNA repair inconclusive and FLuc counter -10%.
CC(=O)N(\C=C/C=C/C=C1\Sc2ccccc2C1=O)c1ccccc1 was read as Rab9 prom act 7%, NPC1 promoter act -2%, ELG1 genotoxic -5%, ELG1 DNA repair inconclusive, FLuc counter 7.6µM* and SMN2 splice enh -58%.
Screening NC(=O)c1ccc(-n2nnnc2SCc2ccccc2)cc1 returned Rab9 prom act -1%, NPC1 promoter act -2%, ELG1 genotoxic 19%, ELG1 DNA repair 0%, FLuc counter -2% and SMN2 splice enh -18%.
`CCOc1cc(NC(=S)NCC2CCCO2)c(OCC)cc1NC(=O)c1ccc(C)cc1` (stereo not given) gave Rab9 prom act 9%, NPC1 promoter act 1%, ELG1 genotoxic -4%, ELG1 DNA repair -6%, FLuc counter -4% and SMN2 splice enh 2%.
COc1ccc(/C=N/NC(=O)c2ccc(C)cc2)cc1CN1CCN(c2ccc(F)cc2)CC1 was read as Rab9 prom act -5%, NPC1 promoter act 2%, ELG1 genotoxic 1%, ELG1 DNA repair inconclusive, FLuc counter -2% and SMN2 splice enh -4%.
For C=CCOC(=O)/C(=C/c1cccc2ccccc12)NC(=O)c1ccccc1 the results were Rab9 prom act 20%, NPC1 promoter act 10%, ELG1 genotoxic 10%, ELG1 DNA repair inconclusive, FLuc counter 19µM* and SMN2 splice enh inconclusive.
For CCN(CC)c1ccc(NC(=O)CN2C(=O)c3cccnc3Oc3ccccc32)c(C)c1 the results were FLuc counter -8%.
`O=C(NCc1ccccc1Cl)C1CCN(S(=O)(=O)N2CCCCCC2)CC1` gave Rab9 prom act -3%, NPC1 promoter act -3%, ELG1 genotoxic -1%, ELG1 DNA repair 18µM*, FLuc counter -2% and SMN2 splice enh -22%.
For CSc1nnc(N2C(=O)C(O)=C(C(=O)c3ccc(C)o3)C2c2ccc(C)cc2)s1 (stereo not given) the results were Rab9 prom act 0.79µM*, NPC1 promoter act 0.63µM*, ELG1 genotoxic 1.3µM*, ELG1 DNA repair inconclusive and FLuc counter inconclusive.
Screening COc1ccc(C2Nc3ccccc3C(=O)N2Cc2ccco2)cc1COc1ccccc1F (stereo not given) returned Rab9 prom act -3%, NPC1 promoter act -1%, ELG1 genotoxic -3%, ELG1 DNA repair 18µM*, FLuc counter 6% and SMN2 splice enh -7%.
For O=C(c1ccccc1)N1CCN(Cc2ccc3c(c2)OCO3)CC1 the results were Rab9 prom act -5%, NPC1 promoter act 2%, ELG1 genotoxic -1%, ELG1 DNA repair -17% and FLuc counter -1%.
O=C(/C=C/c1ccccc1)OCc1cncs1 was read as Rab9 prom act inconclusive, NPC1 promoter act 29%, ELG1 genotoxic inconclusive, ELG1 DNA repair inconclusive, FLuc counter 27µM* and SMN2 splice enh 7%.
`Oc1cc(Nc2cccnc2)cc2cccnc12` gave Rab9 prom act -34%, NPC1 promoter act -33%, ELG1 genotoxic 4%, ELG1 DNA repair inconclusive and FLuc counter 0%.
`Cc1ccc(Nc2nnc(SCC(=O)c3c(N)n(C4CC4)c(=O)[nH]c3=O)s2)cc1C` gave Rab9 prom act 2%, NPC1 promoter act 12%, ELG1 genotoxic -1%, ELG1 DNA repair -22% and FLuc counter 0.76µM*.
`CCOC(=O)Cn1c(=O)oc2cc(S(=O)(=O)N3CCN(c4ccc(F)cc4)CC3)ccc21` gave FLuc counter 2% and SMN2 splice enh 28%.
For CCCCCn1c(=O)[nH]c2cc(C(=O)N3CCN(c4cc(Cl)ccc4C)CC3)ccc2c1=O the results were FLuc counter 2% and SMN2 splice enh 1%.
